Consider 17 compounds from PubChem BioAssay.

Structures are written as SMILES. Active and inactive are the calls of the source.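 How the source made its calls: active means fluorescence slope higher than the sample average by over 3 SD (cut at about -0.22 in these data, passing the limit was not always enough); inactive means the rest.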

Voltage-gated potassium channel subunit beta-2 (Rattus norvegicus), sequence (P62483 whole entry, looked up): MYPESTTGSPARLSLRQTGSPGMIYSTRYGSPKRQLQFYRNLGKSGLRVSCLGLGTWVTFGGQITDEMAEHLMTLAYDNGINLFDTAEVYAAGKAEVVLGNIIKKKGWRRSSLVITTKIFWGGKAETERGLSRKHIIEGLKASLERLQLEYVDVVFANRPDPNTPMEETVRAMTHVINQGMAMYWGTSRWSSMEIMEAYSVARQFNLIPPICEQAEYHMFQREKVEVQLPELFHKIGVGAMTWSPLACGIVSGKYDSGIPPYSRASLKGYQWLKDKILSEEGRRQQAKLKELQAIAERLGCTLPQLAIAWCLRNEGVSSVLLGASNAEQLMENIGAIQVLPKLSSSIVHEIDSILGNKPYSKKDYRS

This experiment addresses Voltage-gated potassium channel subunit beta-2 (Rattus norvegicus) (UniProt P62483). Put plainly: KvBeta enzyme negative modulators, primary screen, biochemical, NADPH fluorescence (AID 622).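 Further: slope of raw intensity against log time taken from 70 to 1610 s.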 The settings on record: recombinant KvBeta, 4-cyanobenzaldehyde reduction, at 10 µM, hits give high values.
Turning to `Cn1c(Cc2ccccc2)nnc1SCC(=O)N1CCOCC1`, the fluorescence slope was -0.276 (inactive).
As for `CCOC(=O)N1CCN(C(=O)c2c(-c3ccccc3)noc2C)CC1`, the figure is -0.421 (inactive).
As for `Cc1csc(NC(=O)CCCSc2nc3ccccc3s2)n1`, the figure is -0.594 (inactive).
Next, `COc1ccc(-c2nc(C#N)c(N3CCOCC3)o2)cc1OC`: -0.341 (inactive); `COCCn1nnnc1CN1CCC(Cc2ccccc2)CC1`: -0.484 (inactive); `c1cc2c(cc1Cn1cnnn1)OCO2`: -0.492 (inactive).
Take `O=C(OCCN1C(=O)c2ccccc2C1=O)c1ccc(S(=O)(=O)N2CCCCCC2)cc1`: the fluorescence slope is -0.605 (inactive).
Next, `CCCN(Cc1cc2cc(C)ccc2[nH]c1=O)C(=O)c1cccc(OC)c1`: -0.506 (inactive); `c1ccn2c(SCc3ccc4c(c3)OCCO4)nnc2c1`: -0.583 (inactive); `Cc1ccc(-n2c(Cn3cnc4ccccc43)nnc2SCC(=O)O)cc1`: -0.437 (inactive).
As for `CSc1ccc(S(=O)(=O)Nc2cccc(F)c2)cc1`, the figure is -0.408 (inactive); as for `Cc1cc(NC(=O)CCCN2C(=O)c3cccnc3C2=O)no1`, -0.459 (inactive).
On to `C=CCn1c(SCC(=O)NCC2CCCO2)nc2scc(-c3ccco3)c2c1=O` (configuration not stated), for which the fluorescence slope was -0.459 (inactive).
Consider `CCOC(=O)N1CCC(NC(=O)CCN2C(=O)COc3ccccc32)CC1`, for which the fluorescence slope was -0.27 (inactive).
As for `Cc1cccc(Nc2nc(N)nc(CN3CCC(C(N)=O)CC3)n2)c1C`, the figure is -0.628 (inactive).
Take `CC(NS(=O)(=O)c1ccc(F)cc1)C(c1cccs1)N1CCN(C)CC1` (configuration not stated): the fluorescence slope was -0.38 (inactive).
As for `COC(=O)c1cccc(NC(=O)Cc2coc3cc(OC)ccc23)c1`, the figure is -0.595 (inactive).
